We go through 35 compounds from PubChem BioAssay AID1014 (NMMLSC, 2008).

A short description of the experiment: quorum sensing inhibitors in bacterial reporter, SAR follow-up, flow cytometry, SAR analogs (AID 1014).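 Further: Staphylococcus aureus RN6390 with RNAIII-GFP reporter stimulated by AIP; bacteria incubated with compound for 3 hours at 37 °C.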 The note with it: at 20 µM, stronger effect = higher value; inhibition of percent positive cells: flow cytometry fluorescence, measured here: percent reporter-positive cells.

Active and inactive are the calls of the source. No stated cut-off is given here; in the data, active means inhibition of mean fluorescence above about 33%; inactive means the rest.

For the compound `CSCCC(NC(=O)c1ccccc1)C(=O)OCC(=O)Nc1sc2c(c1C#N)CCCC2` (stereo not given), the inhibition of mean fluorescence is 40.6% (active) and the inhibition of percent positive cells is -0.2%.

Consider `COc1ccc(Nc2nc3c(S(=O)(=O)c4ccc(Cl)cc4)nnn3c3ccccc23)cc1`, for which the inhibition of mean fluorescence is -19.3% (inactive) and the inhibition of percent positive cells was -0.9%.

For `O=C(Nc1ccc2c(c1)OCO2)C1CCN(C(=O)c2cnn(-c3ccccc3)c2-n2cccc2)CC1`, the inhibition of mean fluorescence is -13.6% (inactive) and the inhibition of percent positive cells is -0.1%.

In the case of `COc1ccc(Nc2nc3c(S(=O)(=O)c4ccc(C)cc4)nnn3c3ccsc23)cc1`, the inhibition of mean fluorescence was -6.2% (inactive) and the inhibition of percent positive cells was -0.3%.

As for `CC(=O)c1cc2cc(O)ccc2o1`, the inhibition of mean fluorescence was -1% (inactive) and the inhibition of percent positive cells is 0.8%.

As for `CC(=O)Nc1ccc(Nc2nc3c(S(=O)(=O)c4ccccc4)nnn3c3ccccc23)cc1`, the inhibition of mean fluorescence is -8% (inactive) and the inhibition of percent positive cells worked out at 3.3%.

`CC1CCN(C(=O)c2oc3ccccc3c2NC(=O)c2ccc3c(c2)OCO3)CC1`: the inhibition of mean fluorescence was 25.2% (inactive) and the inhibition of percent positive cells was -0.2%.

For `O=C(NCC(c1cccnc1)N1CCc2ccccc21)c1ccc(F)c(F)c1` (stereo not given), the inhibition of mean fluorescence was 19.9% (inactive) and the inhibition of percent positive cells was -0.3%.

`O=C(c1ccco1)c1coc2ccc(O)cc12`: the inhibition of mean fluorescence was -10.7% (inactive) and the inhibition of percent positive cells was determined as 0.2%.

As to `O=C(NCC(c1cccnc1)N1CCc2ccccc21)c1cccc(F)c1` (stereo not given), the inhibition of mean fluorescence was 6.5% (inactive) and the inhibition of percent positive cells is -2%.

Consider `O=C(NCC(c1cccnc1)N1CCN(c2ccccc2)CC1)c1ccccc1F` (stereo not given), for which the inhibition of mean fluorescence is -31.8% (inactive) and the inhibition of percent positive cells was -1.7%.

In the case of `O=C(O)c1ccccc1Nc1ccnc(N2CCOCC2)n1`, the inhibition of mean fluorescence is 5.6% (inactive) and the inhibition of percent positive cells came to 0%.

For the compound `CCc1c(C(=O)c2ccc(C)cc2)oc2ccc3c(C)cc(=O)oc3c12`, the inhibition of mean fluorescence was 10.8% (inactive) and the inhibition of percent positive cells is -0.1%.

Consider `Cc1cccc(Nc2c(F)c(F)c(F)c(F)c2C(=O)O)c1`, for which the inhibition of mean fluorescence is -16.8% (inactive) and the inhibition of percent positive cells was -0.2%.

For the compound `O=C(Nc1ccc2c(c1)OCO2)C(c1ccccc1)N1CCN(C(=O)c2ccco2)CC1` (stereo not given), the inhibition of mean fluorescence is -23.7% (inactive) and the inhibition of percent positive cells was 1%.

With `O=C(Nc1ccc2c(c1)OCO2)C(c1ccccc1)N1CCCCC1` (stereo not given), the inhibition of mean fluorescence was 40.3% (active) and the inhibition of percent positive cells is -0.7%.

For the compound `COc1ccc(NC(=O)C(c2cc3c(cc2[N+](=O)[O-])OCO3)N2CC(C)CC(C)C2)cc1` (stereo not given), the inhibition of mean fluorescence was 49.3% (active) and the inhibition of percent positive cells is 0.5%.

In the case of `O=C(NC1CCCC1)C(c1cc2c(cc1[N+](=O)[O-])OCO2)N1CCC(Cc2ccccc2)CC1` (stereo not given), the inhibition of mean fluorescence is 4.9% (inactive) and the inhibition of percent positive cells is -0.6%.

For the compound `O=C(NCC(c1cccnc1)N1CCN(c2ccc(F)cc2)CC1)c1cccc(Cl)c1` (stereo not given), the inhibition of mean fluorescence is -11.7% (inactive) and the inhibition of percent positive cells is -0.1%.

On to `CCOc1ccc(Nc2nc3c(S(=O)(=O)c4ccc(Br)cc4)nnn3c3ccccc23)cc1`, for which the inhibition of mean fluorescence is -22.8% (inactive) and the inhibition of percent positive cells was -0.3%.

For `CCOC(=O)c1c(-c2cc(Br)c(OC)c(Br)c2)oc2ccc(O)cc12`, the inhibition of mean fluorescence was -2.7% (inactive) and the inhibition of percent positive cells is -0.6%.

Take `CCOC(=O)C1CCN(C(C(=O)Nc2ccc3c(c2)OCO3)c2ccccc2)CC1` (stereo not given): the inhibition of mean fluorescence was -1% (inactive) and the inhibition of percent positive cells is -0.4%.

For `O=C1CS/C(=N\C(=O)N2c3ccccc3Sc3ccccc32)N1`, the inhibition of mean fluorescence is 91.4% (active) and the inhibition of percent positive cells was determined as 52.4%.

`CC1CCCN(C(C(=O)Nc2ccc3c(c2)OCCO3)c2ccccc2)C1` (stereo not given): the inhibition of mean fluorescence is 91.5% (active) and the inhibition of percent positive cells was determined as 63.1%.

Turning to `O=C(NCC(c1cccnc1)N1CCN(c2ccccc2F)CC1)c1ccc(F)cc1` (stereo not given), the inhibition of mean fluorescence is 11.5% (inactive) and the inhibition of percent positive cells was -1.8%.

Turning to `Cc1ccc(S(=O)(=O)c2nnn3c2nc(Nc2ccc(Oc4ccccc4)cc2)c2cc(Cl)ccc23)cc1`, the inhibition of mean fluorescence is -19.1% (inactive) and the inhibition of percent positive cells was -0.5%.

For `O=C(NC1CCCC1)C(c1cc2c(cc1[N+](=O)[O-])OCO2)N1CCN(c2ccccc2)CC1` (stereo not given), the inhibition of mean fluorescence is -13.2% (inactive) and the inhibition of percent positive cells is -1.6%.

Consider `CC(=O)c1cc2c(cc1NC(=O)CN1CCN(C(c3ccccc3)c3ccccc3)CC1)OCO2`, for which the inhibition of mean fluorescence was 38.7% (active) and the inhibition of percent positive cells is 0.4%.

As for `COc1cccc(C(=O)NCC(c2cccnc2)N2CCN(c3ccccc3F)CC2)c1` (stereo not given), the inhibition of mean fluorescence was 7% (inactive) and the inhibition of percent positive cells is -1.4%.

Regarding `Cc1ccc(Nc2c(F)c(F)c(F)c(F)c2C(=O)O)c(C)c1`, the inhibition of mean fluorescence is 4.2% (inactive) and the inhibition of percent positive cells was -2.3%.

On to `CCN1CCN(C(C(=O)NC2CCCC2)c2cc3c(cc2[N+](=O)[O-])OCO3)CC1` (stereo not given), for which the inhibition of mean fluorescence is -8.6% (inactive) and the inhibition of percent positive cells is -0.6%.

Take `COc1ccc(C(=O)NCC(c2cccnc2)N2CCN(c3ccc(F)cc3)CC2)cc1OC` (stereo not given): the inhibition of mean fluorescence was 3.4% (inactive) and the inhibition of percent positive cells came out at 0%.

Consider `CCOc1ccc(Nc2nc3c(S(=O)(=O)c4ccccc4)nnn3c3ccccc23)cc1`, for which the inhibition of mean fluorescence is -16.3% (inactive) and the inhibition of percent positive cells was -0.2%.

On to `Cc1ccc(C)c(Nc2c(F)c(F)c(F)c(F)c2C(=O)O)c1`, for which the inhibition of mean fluorescence is 2.3% (inactive) and the inhibition of percent positive cells was -1.9%.

As for `O=CN1CCN(C(C(=O)NC2CCCC2)c2cc3c(cc2[N+](=O)[O-])OCO3)CC1` (stereo not given), the inhibition of mean fluorescence was -8.7% (inactive) and the inhibition of percent positive cells is -0.6%.
